Results on 15 compounds are retold here after PubChem BioAssay (NCATS).

Inconclusive results are not listed. Active and inactive are the calls of the source. Unless noted, calls follow the shape of the dose curve; as a rule, active = well fitted curve in the direction sought with a large enough effect; inconclusive = small, poorly fitted or top-dose-only effect, or another doubt; inactive = no such curve, though single readings can be large; an effect the other way counts as inactive or inconclusive.

Assay [1] addresses Atrial natriuretic peptide receptor 2 (Homo sapiens) (UniProt P20594). The assay can be described thus: Natriuretic polypeptide receptor (hNpr2) antagonism - Pilot subtype selectivity assay (AID 1347050; calls by dose curve). The gist of the method:
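cGMP-sensor HEK293/hNpr2 cells; 2% GloSensor reagent 2 h RT; compounds 30 min; baseline luminescence read; 1 nM hNppC agonist 20 min RT; final luminescence read by CCD camera. Antagonism = reduced post-agonist signal.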

A short description of assay [2]: NS1 protein of Zika virus - qHTS assay to identify small molecule inhibitors in human HEK 293 cells (AID 1347053). Also: nearly all actives have a fitted effect of over 55% in size. Also: potency is read from the fitted curve at half-maximal effect. The gist of the method: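 HEK 293 cells pretreated with compound for 1 h, then infected with ZIKV MR766 (MOI 0.5) for 24 h at 37 C. NS1 detected by TR-FRET with two anti-NS1 antibodies; normalized to uninfected (0%) and infected (100%) wells.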
Background: In qHTS, concentration-response curves come from the screen itself.

Assay [3] has as its target T1, Tyrosine-protein phosphatase non-receptor type substrate 1 (Homo sapiens) + Leukocyte surface antigen CD47 (Homo sapiens) (UniProt P78324+Q08722). The assay can be described thus: CD47-SIRPalpha protein protein interaction - LANCE assay qHTS validation (AID 1347057; active = well fitted curve in the direction sought with a large enough effect in the signal ratio, with a control signal flat, not every such curve was filed as active; the % refers to the signal ratio; also: series mostly up to about 38 µM). The procedure, abridged: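 First, His-tagged CD47 and Eu-labelled anti-His antibody met the compound for 30 min; next, site-specifically biotinylated SIRPalpha was added for 30 min; finally streptavidin-APC was added before reading the TR-FRET ratio.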

For assay [4], the target named is T1, Tyrosine-protein phosphatase non-receptor type substrate 1 (Homo sapiens) + Leukocyte surface antigen CD47 (Homo sapiens). In words: CD47-SIRPalpha protein protein interaction - HTRF assay qHTS validation (AID 1347058; active = well fitted curve in the direction sought with a large enough effect in the signal ratio, not every such curve was filed as active; the % refers to the signal ratio; also: series mostly up to about 38 µM). The gist of the method:
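TR-FRET read (Ch1/Ch2 ratio) of soluble extracellular CD47 and Avi-biotinylated SIRPalpha domains in PBS pH 7.4 with 0.05% IGEPAL; 7-point compound titration. Sequential 30 min room-temperature steps; non-biotinylated SIRPalpha as control inhibitor.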
Background: TR-FRET usually uses a lanthanide donor and a delayed reading to cut background.

Assay [5] shares this target. The assay can be described thus: CD47-SIRPalpha protein protein interaction - Alpha assay qHTS validation (AID 1347059).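 Also: bead proximity luminescence from CD47 binding SIRPalpha after compound preincubation with SIRPalpha.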 Also: potency is read from the fitted curve at half-maximal effect. The gist of the method: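 Soluble extracellular domains: Avi-tag biotinylated SIRPalpha (25 nM) preincubated 30 min RT with compound, then 6His-CD47 (12.5 nM) 30 min; Ni-NTA acceptor and streptavidin donor beads (10 ug/mL) 30 min, AlphaScreen read. PBS pH 7.4, 0.05% IGEPAL.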

Assay [6] concerns the target Parathyroid hormone/parathyroid hormone-related peptide receptor (Homo sapiens) (UniProt Q03431). In words: qHTS for PTHR1 Agonists: Optimization Screen against the NCGC LOPAC library (AID 1347079).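 Also: GloSensor cAMP luminescence in HEK-293 GP2 cells expressing human PTHR1 with IBMX.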 The gist of the method:
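Agonist readout: GloSensor cAMP luminescence, read after 15 min at room temperature. HEK-293-derived GP2 line carries PTHR1; compounds tested as a titration for 1 hr at 37C in presence of IBMX. M-PTH (1-15) served as control.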

Assay [7] in a line: qHTS of pediatric cancer cell lines to identify multiple opportunities for drug repurposing: Primary screen for TC32 cells (AID 1347089). Also: nearly all actives have a fitted effect of over 60% in size. Also: potency is read from the fitted curve at half-maximal effect. The gist of the method:
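Luminescent CellTiter-Glo read-out of metabolically active TC32 cells after 48 h compound exposure. Primary: MIPE 11-point, 0.78 nM–46 µM; NPC 8-point, 0.59 nM–46 µM. Confirmatory: 11-point dilutions.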

A short description of assay [8]: qHTS of pediatric cancer cell lines to identify multiple opportunities for drug repurposing: Primary screen for DAOY cells (AID 1347090). Also: nearly all actives have a fitted effect of over 55% in size. Also: potency is read from the fitted curve at half-maximal effect. The gist of the method:
(§1)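 Eight- or eleven-point concentration series, 48 h treatment at 37 degrees C in growth media; readout CellTiter-Glo luminescence. Potency and efficacy were taken from the concentration-response curves.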

Assay [9] can be described thus: qHTS of pediatric cancer cell lines to identify multiple opportunities for drug repurposing: Primary screen for SJ-GBM2 cells (AID 1347091). Also: potency is read from the fitted curve at half-maximal effect. The gist of the method:
as §1

Assay [10] can be described thus: qHTS of pediatric cancer cell lines to identify multiple opportunities for drug repurposing: Primary screen for A673 cells (AID 1347092). Also: nearly all actives have a fitted effect of over 45% in size. Also: potency is read from the fitted curve at half-maximal effect. The gist of the method:
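A673 cells (500-1,000 cells/well in growth media) were pre-incubated 5 h at 37 degrees C, then exposed to compounds for 48 h. Viability was read as CellTiter-Glo luminescence; concentration-response curves came directly from the primary screen.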

Assay [11] is described as follows: qHTS of pediatric cancer cell lines to identify multiple opportunities for drug repurposing: Primary screen for SK-N-MC cells (AID 1347093). Also: potency is read from the fitted curve at half-maximal effect. The gist of the method:
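Metabolically active cells were quantified by ATP-dependent luminescence (CellTiter-Glo, 15 min at room temperature) following 48 h treatment. Cells had been plated at 500-1,000 per well and settled for 5 h beforehand.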

Assay [12] is described as follows: qHTS of pediatric cancer cell lines to identify multiple opportunities for drug repurposing: Primary screen for BT-37 cells (AID 1347094). Also: potency is read from the fitted curve at half-maximal effect. The procedure, abridged: (§2)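 Viability was measured as metabolically active cells after 48 hours of treatment, read by CellTiter-Glo luminescence. Compounds were tested at multiple final concentrations, giving concentration-response curves.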

Assay [13] in a line: qHTS of pediatric cancer cell lines to identify multiple opportunities for drug repurposing: Primary screen for NB-EBc1 cells (AID 1347095). Also: potency is read from the fitted curve at half-maximal effect. The gist of the method: as §2
A short description of assay [14]: qHTS of pediatric cancer cell lines to identify multiple opportunities for drug repurposing: Primary screen for U-2 OS cells (AID 1347096). Also: nearly all actives have a fitted effect of over 50% in size. Also: potency is read from the fitted curve at half-maximal effect. The procedure, abridged: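 Cells (500-1,000/well) in growth media were settled 5 h at 37 degrees C, then given compounds for 48 h. Viability was read as CellTiter-Glo luminescence. Primary runs used MIPE at 11 points (0.78 nM-46 µM) and NPC at 8 points (0.59 nM-46 µM); follow-ups used 11 points.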

Assay [15] is described as follows: qHTS of pediatric cancer cell lines to identify multiple opportunities for drug repurposing: Primary screen for Saos-2 cells (AID 1347097). Also: nearly all actives have a fitted effect of over 40% in size. Also: potency is read from the fitted curve at half-maximal effect. The procedure, abridged:
as §2

Assay [16] in a line: qHTS of pediatric cancer cell lines to identify multiple opportunities for drug repurposing: Primary screen for SK-N-SH cells (AID 1347098). Also: nearly all actives have a fitted effect of over 65% in size. Also: potency is read from the fitted curve at half-maximal effect. The procedure, abridged:
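Cells (500-1,000/well) rested 5 h, then received compounds for 48 h; metabolically active cells were measured by CellTiter-Glo luminescence. Final concentrations spanned up to 46 µM (MIPE, 11-point) or 0.59 nM-46 µM (NPC, 8-point) in primary screens, 11-point in follow-ups.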

Assay [17] in a line: qHTS of pediatric cancer cell lines to identify multiple opportunities for drug repurposing: Primary screen for NB1643 cells (AID 1347099). Also: nearly all actives have a fitted effect of over 50% in size. Also: potency is read from the fitted curve at half-maximal effect. The gist of the method: as §2

Chain of Parathyroid hormone/parathyroid hormone-related peptide receptor (Homo sapiens) (Q03431 whole entry, looked up): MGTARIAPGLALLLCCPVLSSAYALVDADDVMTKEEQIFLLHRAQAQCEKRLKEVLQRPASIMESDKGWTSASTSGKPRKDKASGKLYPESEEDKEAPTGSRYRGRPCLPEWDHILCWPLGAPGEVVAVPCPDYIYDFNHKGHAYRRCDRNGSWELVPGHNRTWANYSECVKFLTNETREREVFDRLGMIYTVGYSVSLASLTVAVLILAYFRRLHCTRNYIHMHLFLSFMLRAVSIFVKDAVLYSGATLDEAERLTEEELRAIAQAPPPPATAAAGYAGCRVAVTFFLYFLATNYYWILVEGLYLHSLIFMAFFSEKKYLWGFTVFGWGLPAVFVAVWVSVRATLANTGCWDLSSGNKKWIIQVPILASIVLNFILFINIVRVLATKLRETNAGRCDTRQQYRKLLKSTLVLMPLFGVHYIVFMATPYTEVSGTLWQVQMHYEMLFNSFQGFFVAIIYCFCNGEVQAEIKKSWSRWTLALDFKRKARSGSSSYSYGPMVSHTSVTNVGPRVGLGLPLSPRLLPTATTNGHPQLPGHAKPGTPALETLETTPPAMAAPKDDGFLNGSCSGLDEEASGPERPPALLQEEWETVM
T1 sequence (P78324 whole entry, looked up): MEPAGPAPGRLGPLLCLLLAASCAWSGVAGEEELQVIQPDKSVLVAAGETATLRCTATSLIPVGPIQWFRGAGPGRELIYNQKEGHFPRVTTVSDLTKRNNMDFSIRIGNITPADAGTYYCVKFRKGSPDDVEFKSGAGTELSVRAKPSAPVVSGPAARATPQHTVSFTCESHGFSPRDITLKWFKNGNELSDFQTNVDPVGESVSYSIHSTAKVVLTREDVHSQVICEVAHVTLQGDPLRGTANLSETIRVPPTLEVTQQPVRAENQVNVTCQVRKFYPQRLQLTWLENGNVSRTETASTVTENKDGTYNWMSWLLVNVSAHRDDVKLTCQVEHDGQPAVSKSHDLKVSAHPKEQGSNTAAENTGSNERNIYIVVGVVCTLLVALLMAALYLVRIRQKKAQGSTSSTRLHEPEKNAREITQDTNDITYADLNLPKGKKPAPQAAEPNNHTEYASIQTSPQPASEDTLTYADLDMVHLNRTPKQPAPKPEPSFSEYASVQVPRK
T1 sequence (Q08722 whole entry, looked up): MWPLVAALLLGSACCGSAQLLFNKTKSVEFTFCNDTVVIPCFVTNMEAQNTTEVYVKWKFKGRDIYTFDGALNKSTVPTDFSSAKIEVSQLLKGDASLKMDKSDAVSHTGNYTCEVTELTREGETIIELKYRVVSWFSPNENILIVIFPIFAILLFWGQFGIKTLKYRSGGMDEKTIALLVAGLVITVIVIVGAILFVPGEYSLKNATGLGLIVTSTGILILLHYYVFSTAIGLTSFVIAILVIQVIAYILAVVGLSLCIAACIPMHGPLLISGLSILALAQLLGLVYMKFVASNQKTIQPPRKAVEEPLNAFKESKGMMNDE
Chain of Atrial natriuretic peptide receptor 2 (Homo sapiens) (P20594 whole entry, looked up): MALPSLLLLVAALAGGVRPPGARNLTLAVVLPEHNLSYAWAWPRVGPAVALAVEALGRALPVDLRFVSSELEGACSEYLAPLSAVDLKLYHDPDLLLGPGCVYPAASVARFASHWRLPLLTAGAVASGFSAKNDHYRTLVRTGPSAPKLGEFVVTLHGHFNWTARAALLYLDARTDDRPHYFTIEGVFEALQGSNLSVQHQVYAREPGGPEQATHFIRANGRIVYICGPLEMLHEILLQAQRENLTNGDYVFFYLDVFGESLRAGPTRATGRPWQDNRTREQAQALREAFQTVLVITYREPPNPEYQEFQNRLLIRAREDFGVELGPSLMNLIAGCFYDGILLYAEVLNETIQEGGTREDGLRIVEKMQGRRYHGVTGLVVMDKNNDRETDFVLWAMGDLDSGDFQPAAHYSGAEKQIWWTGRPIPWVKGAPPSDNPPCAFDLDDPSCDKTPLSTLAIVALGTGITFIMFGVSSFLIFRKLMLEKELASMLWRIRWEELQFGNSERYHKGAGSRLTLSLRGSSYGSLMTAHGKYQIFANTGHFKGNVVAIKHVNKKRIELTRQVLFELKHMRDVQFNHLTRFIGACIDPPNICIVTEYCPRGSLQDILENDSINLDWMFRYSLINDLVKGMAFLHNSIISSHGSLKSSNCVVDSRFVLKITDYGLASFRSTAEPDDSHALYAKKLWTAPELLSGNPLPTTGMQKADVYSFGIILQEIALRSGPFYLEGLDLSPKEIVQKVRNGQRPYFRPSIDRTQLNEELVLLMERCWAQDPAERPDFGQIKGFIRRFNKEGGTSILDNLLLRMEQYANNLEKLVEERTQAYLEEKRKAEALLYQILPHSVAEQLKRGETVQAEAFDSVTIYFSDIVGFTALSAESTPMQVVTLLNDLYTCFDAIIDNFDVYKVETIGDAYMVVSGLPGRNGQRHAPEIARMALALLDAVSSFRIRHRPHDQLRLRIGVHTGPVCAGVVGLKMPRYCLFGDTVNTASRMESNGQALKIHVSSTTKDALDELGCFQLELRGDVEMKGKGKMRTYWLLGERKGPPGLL

As for `CC(C)NCC(O)COc1cccc2ccccc12` (centres undefined), the Potency entry in assay [1], in [2], in assay [3], in assay [5] and in [6] was “inactive” in each case. Also, the result in assay [4] was inactive.
Turning to `c1cnc2c(c1)ccc1cccnc12`, the Potency entry in assay [1], in assay [3] and in assay [6] was “inactive” each time. The results for the Potency in assay [2] and in assay [5] were 7.08 µM (active) and 0.185 µM (active), respectively. For the same compound, in assay [4], the outcome was inactive.
For `CCCCCCCCCCCCCCCCCCN(CCCCCCCCCCCCCCCCCC)CCCN(CCO)CCO`, the Potency result in [2], in assay [3] and in assay [5] was “inactive” throughout. Moreover, the outcome in assay [4] was inactive.
On to `CCCCCC(O)c1cccc(OCc2ccc3ccccc3n2)c1` (centres undefined), for which, in assay [6], the Potency entry was “inactive”.
Consider `COC(=O)c1nc(Cl)c(Cl)nc1N`, for which the Potency was 3.33 µM (active) in assay [7]; 1.33 µM (active) in assay [8]; 5.31 µM (active) in [9]; 2.11 µM (active) in [10]; 0.668 µM (active) in [11]; 13.8 µM (active) in [12]. For the same compound, the Potency in [13] was 1.33 µM (active); in assay [14], 13.3 µM (active); in assay [15], 2.37 µM (active); in [16] it was 3.44 µM (active).
As for `COc1ccc(/C=C2\COc3ccc(C)cc3C2=O)cc1O`, the Potency result in assay [3] and in assay [5] was “inactive” each time.
For `CN1CCN(c2cc3c(nn2)Oc2ccccc2N3C)CC1`, the Potency entry in assay [2], in assay [7], in assay [8], in assay [9], in assay [10] and in assay [11] was “inactive” throughout. Besides, the Potency result in [12], in assay [13], in assay [14], in assay [15], in [16] and in assay [17] was “inactive” throughout.
Regarding `COc1ccc(-c2cc(=S)ss2)cc1`, the Potency entry in assay [2], in [7], in assay [8], in assay [9], in assay [10] and in [11] was “inactive” each time. Further, the Potency entry in assay [12], in assay [14], in [15], in assay [16] and in [17] was “inactive” in each case.
Turning to `CCCCCCCC/C=C/C(=O)O`, the Potency entry in [2], in assay [7], in assay [8], in assay [9], in assay [12] and in assay [13] was “inactive” each time. Further, the Potency result in [14] and in [15] was “inactive” each time. In addition, in [11], the Potency is 42.2 µM (active).
With `Cc1c(C(=O)O)c(O)cc2c1C(=O)c1c(O)c([C@@H]3O[C@H](CO)[C@@H](O)[C@H](O)[C@H]3O)c(O)c(O)c1C2=O`, the Potency result in assay [2], in assay [7], in assay [8], in assay [10], in assay [14] and in [16] was “inactive” throughout. Further, the Potency result in [17] is “inactive”.
As to `COC(=O)Nc1nc2ccc(C(=O)C3CC3)cc2[nH]1`, the Potency entry in assay [2] is “inactive”. The Potency in assay [7] is 1.33 µM (active); in assay [8], 1.06 µM (active); in [9] it was 0.841 µM (active); in assay [10], 1.06 µM (active); in [11], 1.06 µM (active); in assay [12], 2.19 µM (active). In addition, the Potency is 0.596 µM (active) in assay [13] and 0.841 µM (active) in assay [15].
As for `O=Cc1ccc(O)c(O)c1O`, the Potency entry in [2], in assay [7], in assay [8], in assay [9], in assay [12] and in assay [13] was “inactive” in each case.
Consider `O=c1cc(-c2ccccc2)oc2ccccc12`, for which the Potency entry in assay [2], in assay [8], in [9], in [11] and in assay [13] was “inactive” in each case.
As to `COc1ccc(C(=O)/C(Cc2cc(OC)c(OC)c(OC)c2)=C(\C(=O)O)c2ccc3c(c2)OCO3)cc1`, the Potency entry in assay [3] and in [5] was “inactive” in each case.
As for `N=C1N=C(N)c2cc3ccccc3cc21`, the Potency entry in [7] was “inactive”. For the same compound, the Potency in assay [8] was 24.3 µM (active); in assay [9] it was 24.3 µM (active); in assay [10], 19.3 µM (active); in [11] it was 6.86 µM (active); in assay [12] it was 15.9 µM (active); in assay [15], 24.3 µM (active). Moreover, the Potency in assay [16] was 25 µM (active); in assay [17], 19.3 µM (active).
